Structures are written as SMILES. Compounds without any hit were thinned out: in the full panel of roughly 79,000, 15% have a hit. Values without a mark were called inactive. Calls of active or inactive are those of the source. No stated cut-off is given here; in the data, active means growth inhibition above about 70%; inactive means the rest.

The nature of assay [1]: NCI Yeast Anticancer Drug Screen. Data for the rad50 strain (AID 155).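 Further: 0% = growth of vehicle-only cultures of the same strain.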 Particulars: S. cerevisiae rad50 strain growth inhibition; at 50.0 µM; hits give high values. Summed up: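 Inhibition values express reduced yeast growth in compound-treated cultures relative to vehicle-treated controls.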
Assay [2] is described as follows: NCI Yeast Anticancer Drug Screen. Data for the mec2-1 strain (AID 157). Particulars: S. cerevisiae mec2-1 strain, at 50.0 µM, hits give high values. Summed up:
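Compounds were applied to mec2-1 yeast cells. Their growth was then compared with that of vehicle-treated cultures to give growth inhibition.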

Assay [3] is described as follows: NCI Yeast Anticancer Drug Screen. Data for the sgs1 mgt1 strain (AID 161).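 Further: 0% = growth of cultures given vehicle only.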 Particulars: S. cerevisiae sgs1 mgt1 strain, at 50.0 µM, hits give high values. An outline of the steps:
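Percent growth inhibition was derived by comparing compound-exposed mutant yeast with vehicle-exposed cultures. The strain carries alterations in DNA damage repair.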

Assay [4] in a line: NCI Yeast Anticancer Drug Screen. Data for the cln2 rad14 strain (AID 165).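 Further: 0% = growth equal to vehicle treated cultures.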 Particulars: S. cerevisiae cln2 rad14 strain, at 50.0 µM, hits give high values. Summed up:
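Strain: cln2 rad14 yeast, altered in cell cycle control and DNA damage repair. Read-out: growth inhibition vs vehicle.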

A short description of assay [5]: NCI Yeast Anticancer Drug Screen. Data for the bub3 strain (AID 167). Particulars: S. cerevisiae bub3 mutant strain, at 50.0 µM, hits give high values. Summed up:
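Steps: expose the mutant yeast strain to compound; grow alongside vehicle-treated cultures; measure growth; express inhibition against the vehicle cultures.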

The nature of assay [6]: NCI Yeast Anticancer Drug Screen. Data for the mlh1 rad18 strain (AID 175). Particulars: S. cerevisiae mlh1 rad18 strain growth inhibition; at 50.0 µM; hits give high values. Summed up: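 A repair-deficient yeast strain is exposed to test compound, and growth is scored relative to vehicle-treated controls.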

For the molecule `Cc1cccc(C)c1NC(=O)C(=O)C(C#N)c1c(Cl)cccc1Cl` (stereo unspecified), the growth inhibition in assay [1] is -38%; in assay [2], 5.2%; in assay [3], 16.4%; in assay [4] it was -25.2%; in assay [5], -4.85%; in assay [6] it was 10.7%.
Take `C=CCNC(=S)N1c2ccccc2NC(=O)CC1C` (stereo unspecified): the growth inhibition in assay [1] is -45.8%; in assay [2] it was -9.2%; in assay [3] it was -20.4%; in assay [4] it was 13.4%; in assay [5] it was 13.1%; in assay [6], -15.4%.
For the molecule `O=C(O)C(NCCCNC(C(=O)O)c1ccccc1)c1ccccc1` (stereo unspecified), the growth inhibition is 22.4% in assay [1]; 14.2% in assay [2]; 22.6% in assay [3]; 37.6% in assay [4]; 21.7% in assay [5]; 19.1% in assay [6].
On to `COc1ccc2nc(N(C)C)cc(N(C)C)c2c1`, for which the growth inhibition in assay [1] is -10.6%; in assay [2], 5.6%; in assay [3], -2.4%; in assay [4] it was -34.8%; in assay [5], 4.6%; in assay [6] it was -5%.
As for `C[n+]1c2ccccc2c(CNC(CCC(N)=O)C(=O)O)c2ccccc21` (stereo unspecified), the growth inhibition in assay [1] was 83.3% (active); in assay [2], 87.4% (active); in assay [3], 80.6% (active); in assay [4] it was 61.8%; in assay [5] it was 73.3% (active); in assay [6], 87.8% (active).
Turning to `COC1CC(NC(C)=O)C(OC(=O)c2ccccc2)C(CBr)O1` (stereo unspecified), the growth inhibition in assay [1] was 17.6%; in assay [2], 1.4%; in assay [3], 2.45%; in assay [4] it was 15.2%; in assay [5], -1.8%; in assay [6], 19.6%.
Regarding `CC(=O)n1[nH]c(=O)c2ncccc2c1=O`, the growth inhibition in assay [1] is 2.75%; in assay [2], 7.6%; in assay [3] it was 9.45%; in assay [4] it was -6.6%; in assay [5], -8.45%; in assay [6], 9%.
Turning to `CN(C)C/C=C(/c1ccc(Br)cc1)c1cccnc1`, the growth inhibition in assay [1] was -5.75%; in assay [2], -16%; in assay [3] it was -3.7%; in assay [4], -20.4%; in assay [5], -12.6%; in assay [6], 1.65%.
Regarding `Brc1cc(Br)c(-c2c(Br)cc(Br)cc2Br)c(Br)c1`, the growth inhibition in assay [1] is -20.8%; in assay [2], -30.2%; in assay [3], -16.1%; in assay [4], 4.2%; in assay [5], -7.5%; in assay [6], -15.7%.
For `N#CCCC(=O)c1ccc[nH]1`, the growth inhibition in assay [1] was 6.6%; in assay [2], 10.8%; in assay [3], 2.2%; in assay [4], 5.8%; in assay [5], 1.3%; in assay [6], 8.4%.
For the molecule `CC(=O)NC(C)NC(C)=O`, the growth inhibition is -11.8% in assay [1]; -9.95% in assay [2]; -13.8% in assay [3]; -86.5% in assay [4]; 7.25% in assay [5]; -5.35% in assay [6].
In the case of `NC(=O)CCBr`, the growth inhibition in assay [1] was -15.3%; in assay [2], 20.2%; in assay [3], -5.45%; in assay [4], -20.4%; in assay [5], 1.3%; in assay [6] it was -29.1%.
For the molecule `CCC(/C=C\C(C)C1CCC2C3CC=C4CC(OS(=O)(=O)c5ccc(C)cc5)CCC4(C)C3CCC12C)C(C)C` (stereo unspecified), the growth inhibition in assay [1] was -9.9%; in assay [2], -3.95%; in assay [3], -16.6%; in assay [4], -5.6%; in assay [5], 1.1%; in assay [6], -32.1%.
On to `CN(C)C(=S)/N=c1\ss/c(=N\C(=S)N(C)C)n1-c1ccc2c(c1)OCO2`, for which the growth inhibition was -16.1% in assay [1]; -4.1% in assay [2]; -3.45% in assay [3]; -1.45% in assay [4]; -16.9% in assay [5]; 1.7% in assay [6].
Turning to `O=C(NCN1CCOCC1)Nc1ccc(Cl)cc1`, the growth inhibition in assay [1] was -13.4%; in assay [2], 8.5%; in assay [3] it was -4.8%; in assay [4], -22.3%; in assay [5] it was 8.75%; in assay [6] it was -3.25%.
Regarding `O=C1NC(N(Cc2ccccc2)Cc2ccccc2)=NC1(c1ccccc1)c1ccccc1`, the growth inhibition in assay [1] was 16.2%; in assay [2] it was 2.85%; in assay [3] it was 23.2%; in assay [4], 7.45%; in assay [5], 5.9%; in assay [6], 20.6%.
Regarding `COc1ccc(CC(=O)NCCc2ccc(OC)c(OC)c2)cc1Br`, the growth inhibition in assay [1] is 12.2%; in assay [2] it was -4.85%; in assay [3], -3.8%; in assay [4] it was 8.35%; in assay [5], 8.8%; in assay [6], 2.6%.
In the case of `COc1ccccc1C=Nc1ccc(O)cc1`, the growth inhibition in assay [1] is 8.45%; in assay [2], 12.3%; in assay [3] it was 3.9%; in assay [4], -26.6%; in assay [5], 3.5%; in assay [6], 37.5%.
Regarding `Clc1ccc(/C=C2\c3ccccc3-c3nc4ccccc4nc32)cc1`, the growth inhibition is -6.7% in assay [1]; -8.05% in assay [2]; -8.65% in assay [3]; -13.4% in assay [4]; -8.25% in assay [5]; -21.9% in assay [6].
Regarding `O=C(NP(=O)(O)NC(Cc1ccccc1)C(=O)O)OCc1ccccc1` (stereo unspecified), the growth inhibition is -7.45% in assay [1]; -6.65% in assay [2]; 4.1% in assay [3]; -18.9% in assay [4]; 1.8% in assay [5]; -12.2% in assay [6].
In the case of `O=C(O)C1CCCN1Cc1cc2ccccc2c2ccccc12` (stereo unspecified), the growth inhibition in assay [1] was 11.2%; in assay [2], -11.1%; in assay [3], -25.9%; in assay [4] it was 8.6%; in assay [5], -3.3%; in assay [6], 26.5%.

The values above are taken from PubChem BioAssay (NCI).
